Screens deposited in PubChem by several laboratories.
Compounds with a hit are over-represented: about 2.7% of the library has one in this group of screens.
SENP7 block = SENP7 protease inhibition. recombinant SENP7, Z-RLRGG-aminoluciferin luminescence, 40 min. inhibition, % at 5 µM. actives 1.5% (n = 330,000). AID 434973;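 active = inhibition above about 50% at the single test dose, limit read from the data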
SENP6 inh = SENP6 protease inhibition; Q9GZR1; Recombinant SENP6 catalytic domain, aminoluciferin luminescence; inhibition, % at 10 µM; actives 1.8% (n = 330,000); AID 2599;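 active = inhibition above about 50% at the single tested dose, limit read from the data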
SENP8 block-1 = inhibitors of human SENP8 protease. actives 1.2% (n = 330,000). inhibition, % at 10 µM. purified SENP8, Z-RLRGG-aminoluciferin cleavage, luminescence. AID 2540. Q96LD8; in the data active = inhibition above about 50%
Target sequence (Q96LD8 whole entry, looked up): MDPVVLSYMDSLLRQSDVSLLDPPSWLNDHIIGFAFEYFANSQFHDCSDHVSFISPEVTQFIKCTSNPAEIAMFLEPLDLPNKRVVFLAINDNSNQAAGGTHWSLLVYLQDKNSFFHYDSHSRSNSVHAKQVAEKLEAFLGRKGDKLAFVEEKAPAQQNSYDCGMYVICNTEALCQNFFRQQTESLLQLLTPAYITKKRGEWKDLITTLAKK
HSP90 refold inh = HSP90 refolding inhibition in rabbit reticulocyte lysate | luciferase refolding luminescence, 3 h | inhibition, % at 5.6 µM | actives 0.91% (n = 290,000) | AID 1789;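 active = inhibition above the screen-wide mean plus 3 SD, computed separately per campaign, cut at about 16% in these data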;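 note: inhibitors lower the luminescence because luciferase stays unfolded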
SENP8 block-2 = blocks human SENP8 cleavage of Nedd8 substrate | Q96LD8 | recombinant SENP8, Nedd8 substrate fluorescence | inhibition, % at 20 µM | actives 0.64% (n = 360,000) | AID 602440; in the data active = inhibition mostly above about 40%, no sharp cut-off; inactive = mostly below about 27%
HSP90 confirm = confirmation of HSP90 inhibitors; inhibition, % at 5.9 µM; actives 64% (n = 2,300); shares compounds with HSP90 refold inh; rabbit reticulocyte lysate, luciferase refolding luminescence, 3 h; in the data active = inhibition above about 18%
FLuc counter = blocks native firefly luciferase in HSP90 counter-screen; actives 48% (n = 2,300); shares compounds with HSP90 refold inh; purified native firefly luciferase, luminescence; AID 1847; inhibition, % at 5.9 µM;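 active = inhibition above the mean inhibition of all tested sample wells plus 3 SD, cut at about 10% in these data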
SENP8 confirm = human SENP8 inhibition, confirmed | shares compounds with SENP7 block | Recombinant SENP8, Z-RLRGG-aminoluciferin luminescence, 60 min | inhibition, % at 12.5 µM | actives 40% (n = 6,200) | AID 488912;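 active = mean inhibition across replicates above about 50%, limit read from the data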
SENP6 conf = confirmation of human SENP6 protease inhibitors | actives 58% (n = 6,200) | AID 488915 | inhibition, % at 12.5 µM | recombinant SENP6, Z-RLRGG-aminoluciferin luminescence | shares compounds with SENP7 block
SENP7 conf = confirmation of human SENP7 protease inhibitors; shares compounds with SENP7 block; recombinant SENP7, Z-RLRGG-aminoluciferin luminescence, 40 min; inhibition, % at 12.5 µM; actives 69% (n = 6,200)
Casp3 select = caspase-3 inhibition (SENP selectivity assay); shares compounds with SENP7 block; purified caspase-3, Z-DEVD-aminoluciferin luminescence, 60 min; inhibition, % at 12.5 µM; actives 60% (n = 6,200);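 active = mean inhibition above about 50%, limit read from the data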
Target sequence (P42574 28-227 limits assumed): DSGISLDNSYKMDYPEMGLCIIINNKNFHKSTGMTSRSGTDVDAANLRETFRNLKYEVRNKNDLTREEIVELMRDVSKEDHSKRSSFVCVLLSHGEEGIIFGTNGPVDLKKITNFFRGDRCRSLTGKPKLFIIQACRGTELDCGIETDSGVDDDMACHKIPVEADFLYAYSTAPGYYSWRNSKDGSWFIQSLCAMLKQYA
Luc interf = counter-screen for SENP inhibitors: luminescence interference; shares compounds with SENP7 block; Pre-incubated SENP8/Z-RLRGG-aminoluciferin, luciferase luminescence interference; inhibition, % at 12.5 µM; actives 39% (n = 6,200); AID 488919;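 active = mean inhibition above about 50% when retested at one dose, limit read from the data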
A number is an active result; n = inactive; x = no result shown.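 Rule for the calls, unless noted: active = mean inhibition above about 50% in the one-dose retest (limit read from the data); inactive = the rest.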

SMILES	SENP7 block	SENP6 inh	SENP8 block-1	HSP90 refold inh	SENP8 block-2	HSP90 confirm	FLuc counter	SENP8 confirm	SENP6 conf	SENP7 conf	Casp3 select	Luc interf
Cc1ccc(NC(=O)CNC(=O)CN2C(=O)c3ccccc3C2=O)cc1	x	x	x	x	n	x	x	x	x	x	x	x
Cc1cccc(C)c1OCC(=O)Nc1cccc(C(=O)O)c1	53	69	n	23	n	36	30	65	64	88	n	74
CCc1cc(C(=O)Nc2ncccc2O)sc1C	67	66	n	43	n	53	43	52	53	86	81	63
O=C(c1cc(-c2ccc(Cl)cc2Cl)on1)N1CCCC1	75	87	78	37	n	55	57	n	n	51	n	n
Cc1cccc(-c2cc3nc4c(c(N5CCOCC5)n3n2)CCCC4)c1	n	65.2	52.6	40.1	n	59.0	58.2	59.9	51.4	n	n	n
Cc1nc(NC(=O)c2ccccc2)sc1-c1csc(NCc2ccccc2)n1	75	80	64	60	n	24	n	n	n	n	n	n
COCCCNC(=O)c1cccn2c(=O)c3cc4ccccc4cc3nc12	n	81.7	85.4	17.1	n	26.1	17.7	n	n	n	n	n
NS(=O)(=O)c1ccc(N/N=C/c2ccccc2C(=O)O)c([N+](=O)[O-])c1	n	n	n	n	n	x	x	x	x	x	x	x
Cc1onc(C(=O)Nc2ccc(OC(F)(F)F)cc2)c1[N+](=O)[O-]	n	n	n	n	n	x	x	x	x	x	x	x
O=C(CC1C(=O)NCCN1CC1CCCCC1)NCc1ccc(F)cc1 (stereo not drawn)	n	n	n	n	n	x	x	x	x	x	x	x
CCOc1ccc2nc(NC(=O)CSc3cn[nH]n3)sc2c1	n	67	n	19	n	25	14	n	n	50	n	n
CCONc1ncnc2nonc12	n	n	n	n	n	x	x	x	x	x	x	x
O=C(NCCc1ccccc1)c1ccc2c(c1)OCCO2	80	72	n	85	n	97	89	73	70	89	87	75
O=C(NCCOc1ccccc1)c1ccc2c(c1)OCO2	n	69	n	48	n	71	67	50	n	85	80	69
Cc1ccc(C(=O)NCCc2ccccc2)cc1	54	53	n	62	n	78	74	n	n	77	79	58
COc1cccc(C(=O)O/N=C(\N)c2ccccn2)c1	98	97	95	67	n	85	91	97	98	102	98	98
Cc1[nH]c2ccccc2c1/C=C/C(=O)c1ccccc1	n	n	n	n	n	x	x	x	x	x	x	x
CCOc1ccc(NC(=O)c2[nH]c(C)c(C(C)=O)c2C)cc1	59	50	n	19	n	n	n	57	50	81	75	62
CCN(CC)c1ccc(/C=N/NC(=O)OC)c(O)c1	n	n	n	n	n	x	x	x	x	x	x	x
Cc1nc(-c2ccc(NC(=O)c3ccccc3)cc2)cs1	97	97	94	21	n	40	28	87	97	101	96	83
COc1cc(C(=O)OCC(=O)N2CCCC2)cc2c1OCCO2	n	n	n	x	n	x	x	x	x	x	x	x
O=C(CNC(=O)c1cccc(Br)c1)N/N=C/c1cc(Br)cc(Br)c1O	n	n	n	n	n	x	x	x	x	x	x	x
Cc1ccc(-c2cc(C(=O)N3CCOCC3)no2)cc1	58	61	n	62	n	68	57	53	n	82	81	55
COc1ccc(NC(=O)N2CCc3ccccc32)cc1	96	95	86	19	n	37	23	93	93	99	94	91
Cc1ccc(NC(=O)CNC(=O)c2ccc3c(c2)OCO3)nc1	n	n	n	n	n	x	x	x	x	x	x	x
SMILES	SENP7 block	SENP6 inh	SENP8 block-1	HSP90 refold inh	SENP8 block-2	HSP90 confirm	FLuc counter	SENP8 confirm	SENP6 conf	SENP7 conf	Casp3 select	Luc interf
N/C(=N\OC(=O)c1cccc(F)c1)c1ccccn1	91.3	89.6	80.7	31.0	n	16.1	68.4	90.8	92.6	101.0	97.2	89.8
CCCCNC(=S)N(CCN(CC)CC)Cc1cc2cc3c(cc2[nH]c1=O)OCO3	n	n	n	n	n	x	x	x	x	x	x	x
COc1cc2sc3ccc(-c4ccc(CN5CCOCC5)cc4)cc3c(=O)c2cc1OC	n	n	n	x	n	x	x	x	x	x	x	x
O=c1c2c(nc3cc(-c4ccc(F)cc4)[nH]n13)CCCC2	54.5	54.1	n	18.4	n	43.5	28.8	n	n	n	n	n
CCOc1ccc(NC(=O)Nc2ccccc2C(N)=O)cc1	100	98	91	32	n	42	38	95	97	102	98	n
Cc1ccc2nc3n(c(=O)c2c1)-c1cc2ccccc2cc1C(=O)NC3Cc1ccccc1 (stereo not drawn)	x	x	x	x	n	x	x	x	x	x	x	x
CCCS(=O)(=O)N1CCCC(C(=O)NCCN2CCC(Cc3ccccc3)CC2)C1 (stereo not drawn)	n	n	n	n	n	x	x	x	x	x	x	x
CCCCCn1nc(C(=O)OCC(=O)c2c(N)n(C)c(=O)n(C)c2=O)c2ccccc2c1=O	n	n	n	n	n	x	x	x	x	x	x	x
Cc1ccoc1C(=O)Nc1ccc2ccccc2c1	99.5	97.4	96.3	24.2	n	55.6	46.9	95.8	98.2	102.3	95.6	91.5
Cc1cc(C(=O)COC(=O)c2ccc(O)cc2)c(C)n1CC1CCCO1 (stereo not drawn)	n	53.8	n	31.8	n	39.2	42.5	53.9	n	82.9	67.3	n
COc1ccccc1N(/N=C1\Sc2ccccc2C1=O)C(C)=O	n	92	79	71	n	76	34	n	83	66	n	n
COc1ccc(/C=N/N2C(C)CCCC2C)cc1O (stereo not drawn)	n	n	n	n	n	x	x	x	x	x	x	x
Cc1ccc(N=Nc2c(N)[nH]n3c(=O)cc(C)nc23)cc1	x	x	x	n	n	x	x	x	x	x	x	x
Cc1ccc(NC(=O)c2cccc(F)c2)cc1S(=O)(=O)N1CCCCCC1	n	n	n	n	n	x	x	x	x	x	x	x
CCC(=O)NC(=S)Nc1ccc(-c2nc3ccc(C)cc3s2)cc1	n	n	n	n	n	x	x	x	x	x	x	x
Cc1nc(NC(=O)c2ccccc2)sc1-c1csc(NCCc2ccccc2)n1	57	63	n	42	n	19	n	n	n	n	n	n
